Experimental data as given in ChEMBL document CHEMBL1961873, “Compounds: GSK PKIS; Assays: Nanosyn kinase panel” (2012).

Assays:
[1] = target: Sphingosine kinase 1 (Homo sapiens) (UniProt Q9NYA1); settings: at 1 µM;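 note: mean SPHK1 inhibition value reported from the GSK PKIS kinase panel screen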
[2] = target: T1, Sphingosine kinase 2 (Homo sapiens) (UniProt Q9NRA0); settings: at 0.1 µM
T1 sequence (whole entry): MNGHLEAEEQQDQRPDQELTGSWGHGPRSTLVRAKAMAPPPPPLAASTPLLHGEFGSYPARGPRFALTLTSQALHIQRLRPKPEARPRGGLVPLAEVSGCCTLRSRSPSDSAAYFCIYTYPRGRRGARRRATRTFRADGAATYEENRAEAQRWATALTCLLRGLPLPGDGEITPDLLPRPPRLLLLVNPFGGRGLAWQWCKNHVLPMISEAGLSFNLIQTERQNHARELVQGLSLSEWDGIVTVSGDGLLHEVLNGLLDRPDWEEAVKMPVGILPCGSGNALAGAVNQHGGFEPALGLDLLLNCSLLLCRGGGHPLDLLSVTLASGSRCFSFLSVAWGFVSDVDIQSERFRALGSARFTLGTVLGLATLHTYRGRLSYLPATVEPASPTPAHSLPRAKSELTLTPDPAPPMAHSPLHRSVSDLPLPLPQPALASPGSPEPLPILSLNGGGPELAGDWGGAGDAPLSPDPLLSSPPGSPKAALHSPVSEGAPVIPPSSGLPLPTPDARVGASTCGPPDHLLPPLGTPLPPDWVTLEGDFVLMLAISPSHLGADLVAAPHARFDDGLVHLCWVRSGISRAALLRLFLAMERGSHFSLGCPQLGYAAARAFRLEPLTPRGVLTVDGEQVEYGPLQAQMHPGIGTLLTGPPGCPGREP

[3] = target: T1, Sphingosine kinase 2 (Homo sapiens); settings: at 1 µM
[4] = target: Casein kinase II subunit alpha (Homo sapiens) (UniProt P68400); settings: at 0.1 µM
Sequence of Casein kinase II subunit alpha (Homo sapiens) (P68400 whole entry, looked up): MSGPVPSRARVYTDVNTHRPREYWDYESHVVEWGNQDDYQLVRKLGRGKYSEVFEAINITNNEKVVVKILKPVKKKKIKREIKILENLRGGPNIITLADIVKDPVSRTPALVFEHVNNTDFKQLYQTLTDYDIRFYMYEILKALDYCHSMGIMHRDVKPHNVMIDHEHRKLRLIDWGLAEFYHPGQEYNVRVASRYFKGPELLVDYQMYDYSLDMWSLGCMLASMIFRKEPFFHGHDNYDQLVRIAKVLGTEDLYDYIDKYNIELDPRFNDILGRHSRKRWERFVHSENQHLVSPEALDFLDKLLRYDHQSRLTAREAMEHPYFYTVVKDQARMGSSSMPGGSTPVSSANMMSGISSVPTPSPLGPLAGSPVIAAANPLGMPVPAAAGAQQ

[5] = target: Casein kinase II subunit alpha (Homo sapiens) (UniProt P68400); settings: at 1 µM
[6] = target: T2, Inhibitor of nuclear factor kappa-B kinase subunit alpha (Homo sapiens) (UniProt O15111); settings: at 0.1 µM
T2 sequence (whole entry): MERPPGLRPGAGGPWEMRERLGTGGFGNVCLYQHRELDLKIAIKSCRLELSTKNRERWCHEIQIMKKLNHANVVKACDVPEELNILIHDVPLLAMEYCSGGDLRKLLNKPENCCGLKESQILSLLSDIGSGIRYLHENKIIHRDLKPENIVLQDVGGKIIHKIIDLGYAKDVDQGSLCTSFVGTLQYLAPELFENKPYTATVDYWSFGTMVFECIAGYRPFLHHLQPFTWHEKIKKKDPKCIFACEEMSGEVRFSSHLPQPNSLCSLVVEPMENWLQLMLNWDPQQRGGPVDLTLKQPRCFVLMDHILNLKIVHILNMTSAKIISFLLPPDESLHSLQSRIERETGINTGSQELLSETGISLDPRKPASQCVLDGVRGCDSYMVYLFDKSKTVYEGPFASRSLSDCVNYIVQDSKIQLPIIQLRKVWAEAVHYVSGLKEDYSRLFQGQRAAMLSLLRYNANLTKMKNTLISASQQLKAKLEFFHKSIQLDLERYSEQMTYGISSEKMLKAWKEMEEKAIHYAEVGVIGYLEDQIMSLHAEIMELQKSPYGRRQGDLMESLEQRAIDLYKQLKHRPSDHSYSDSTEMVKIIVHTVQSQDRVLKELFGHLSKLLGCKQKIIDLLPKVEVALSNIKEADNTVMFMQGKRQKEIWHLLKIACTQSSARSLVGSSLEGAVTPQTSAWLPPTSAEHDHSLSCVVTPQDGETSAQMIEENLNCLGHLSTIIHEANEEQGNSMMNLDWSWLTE

[7] = target: T2, Inhibitor of nuclear factor kappa-B kinase subunit alpha (Homo sapiens); settings: at 1 µM
[8] = target: T3, Inhibitor of nuclear factor kappa-B kinase subunit beta (Homo sapiens) (UniProt O14920); settings: at 0.1 µM
T3 sequence (whole entry): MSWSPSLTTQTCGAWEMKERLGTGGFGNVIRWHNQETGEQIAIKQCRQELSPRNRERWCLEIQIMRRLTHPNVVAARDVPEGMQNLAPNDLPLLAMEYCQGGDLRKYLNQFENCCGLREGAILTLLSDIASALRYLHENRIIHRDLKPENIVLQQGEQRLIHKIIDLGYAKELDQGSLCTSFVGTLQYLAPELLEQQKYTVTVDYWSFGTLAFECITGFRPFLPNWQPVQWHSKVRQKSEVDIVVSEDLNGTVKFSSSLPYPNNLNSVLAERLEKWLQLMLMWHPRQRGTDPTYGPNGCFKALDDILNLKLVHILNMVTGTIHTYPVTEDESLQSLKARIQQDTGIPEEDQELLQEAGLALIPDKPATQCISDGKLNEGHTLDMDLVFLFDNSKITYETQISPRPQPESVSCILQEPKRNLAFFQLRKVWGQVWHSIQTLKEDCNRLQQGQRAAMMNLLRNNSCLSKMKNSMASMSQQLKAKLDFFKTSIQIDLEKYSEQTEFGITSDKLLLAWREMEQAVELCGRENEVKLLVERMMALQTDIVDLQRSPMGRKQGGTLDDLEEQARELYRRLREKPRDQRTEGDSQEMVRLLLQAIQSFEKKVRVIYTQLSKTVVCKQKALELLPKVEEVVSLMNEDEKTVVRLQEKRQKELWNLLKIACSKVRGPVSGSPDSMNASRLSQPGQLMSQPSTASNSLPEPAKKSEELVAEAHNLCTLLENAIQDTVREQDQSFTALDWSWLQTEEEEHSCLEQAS

[9] = target: T3, Inhibitor of nuclear factor kappa-B kinase subunit beta (Homo sapiens); settings: at 1 µM
[10] = target: T4, Inhibitor of nuclear factor kappa-B kinase subunit epsilon (Homo sapiens) (UniProt Q14164); settings: at 0.1 µM
T4 sequence (whole entry): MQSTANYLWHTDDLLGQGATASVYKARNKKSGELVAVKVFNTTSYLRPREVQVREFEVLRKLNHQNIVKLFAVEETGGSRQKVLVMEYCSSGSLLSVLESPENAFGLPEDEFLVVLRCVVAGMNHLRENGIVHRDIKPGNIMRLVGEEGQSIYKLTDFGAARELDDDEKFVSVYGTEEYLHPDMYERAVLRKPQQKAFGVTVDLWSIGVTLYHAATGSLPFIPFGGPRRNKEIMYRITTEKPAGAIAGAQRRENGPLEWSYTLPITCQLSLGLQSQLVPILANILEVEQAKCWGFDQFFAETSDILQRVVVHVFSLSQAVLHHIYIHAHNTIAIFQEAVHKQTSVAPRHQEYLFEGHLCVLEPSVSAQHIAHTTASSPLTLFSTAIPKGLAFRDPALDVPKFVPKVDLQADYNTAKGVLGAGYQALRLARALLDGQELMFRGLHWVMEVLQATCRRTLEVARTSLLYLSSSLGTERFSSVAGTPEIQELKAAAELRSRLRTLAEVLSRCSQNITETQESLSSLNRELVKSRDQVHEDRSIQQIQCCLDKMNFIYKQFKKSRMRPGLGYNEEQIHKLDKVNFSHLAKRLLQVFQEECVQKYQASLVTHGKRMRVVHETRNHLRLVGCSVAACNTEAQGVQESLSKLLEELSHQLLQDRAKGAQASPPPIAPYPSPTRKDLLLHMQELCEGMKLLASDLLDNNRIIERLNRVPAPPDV

[11] = target: T4, Inhibitor of nuclear factor kappa-B kinase subunit epsilon (Homo sapiens); settings: at 1 µM
[12] = target: T5, Serine/threonine-protein kinase Nek1 (Homo sapiens) (UniProt Q96PY6); settings: at 0.1 µM
T5 sequence (whole entry): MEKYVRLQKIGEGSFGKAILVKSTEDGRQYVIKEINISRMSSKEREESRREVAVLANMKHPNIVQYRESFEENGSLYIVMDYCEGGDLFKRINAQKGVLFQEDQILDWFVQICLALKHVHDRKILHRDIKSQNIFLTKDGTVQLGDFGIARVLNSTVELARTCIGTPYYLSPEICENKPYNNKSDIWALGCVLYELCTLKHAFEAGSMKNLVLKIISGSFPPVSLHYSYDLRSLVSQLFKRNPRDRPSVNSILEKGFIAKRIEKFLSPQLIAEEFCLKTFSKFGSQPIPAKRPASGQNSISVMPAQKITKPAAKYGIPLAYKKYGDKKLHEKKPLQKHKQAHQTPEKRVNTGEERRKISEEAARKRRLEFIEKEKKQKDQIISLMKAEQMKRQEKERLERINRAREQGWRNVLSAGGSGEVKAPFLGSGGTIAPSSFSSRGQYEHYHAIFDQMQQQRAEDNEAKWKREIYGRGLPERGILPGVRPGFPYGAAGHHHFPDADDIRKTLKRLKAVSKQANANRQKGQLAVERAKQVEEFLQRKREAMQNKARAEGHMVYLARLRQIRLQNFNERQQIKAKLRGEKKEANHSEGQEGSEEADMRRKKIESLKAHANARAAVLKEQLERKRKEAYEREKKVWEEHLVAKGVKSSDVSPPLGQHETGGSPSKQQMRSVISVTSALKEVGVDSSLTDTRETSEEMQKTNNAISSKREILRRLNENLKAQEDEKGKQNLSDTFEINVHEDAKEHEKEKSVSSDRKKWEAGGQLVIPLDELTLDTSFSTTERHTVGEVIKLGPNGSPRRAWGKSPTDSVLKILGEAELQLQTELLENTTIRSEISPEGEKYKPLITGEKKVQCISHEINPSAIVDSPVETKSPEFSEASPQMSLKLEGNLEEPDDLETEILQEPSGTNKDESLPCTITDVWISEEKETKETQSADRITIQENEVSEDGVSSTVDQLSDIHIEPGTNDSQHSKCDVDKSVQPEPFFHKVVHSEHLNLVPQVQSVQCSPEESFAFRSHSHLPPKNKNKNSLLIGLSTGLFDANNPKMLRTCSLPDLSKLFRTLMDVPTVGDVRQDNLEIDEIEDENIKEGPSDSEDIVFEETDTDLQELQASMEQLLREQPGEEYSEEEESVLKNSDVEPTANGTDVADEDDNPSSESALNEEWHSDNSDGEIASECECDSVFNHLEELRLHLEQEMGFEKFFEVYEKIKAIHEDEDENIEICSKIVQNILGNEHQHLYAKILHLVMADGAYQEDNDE

[13] = target: T5, Serine/threonine-protein kinase Nek1 (Homo sapiens); settings: at 1 µM
[14] = target: T6, Serine/threonine-protein kinase Nek2 (Homo sapiens) (UniProt P51955); settings: at 0.1 µM
T6 sequence (whole entry): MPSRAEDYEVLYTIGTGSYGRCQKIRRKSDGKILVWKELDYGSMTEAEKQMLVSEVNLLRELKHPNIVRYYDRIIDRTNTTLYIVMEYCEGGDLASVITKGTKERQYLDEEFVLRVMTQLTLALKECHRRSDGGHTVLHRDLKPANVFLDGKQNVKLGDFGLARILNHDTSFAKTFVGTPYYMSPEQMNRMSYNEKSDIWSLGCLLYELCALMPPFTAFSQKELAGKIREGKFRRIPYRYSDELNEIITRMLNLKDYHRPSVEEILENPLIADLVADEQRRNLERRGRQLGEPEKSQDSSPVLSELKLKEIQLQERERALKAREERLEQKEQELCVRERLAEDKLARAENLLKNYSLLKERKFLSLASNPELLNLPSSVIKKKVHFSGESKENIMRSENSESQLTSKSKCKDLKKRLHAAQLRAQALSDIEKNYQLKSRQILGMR

[15] = target: T6, Serine/threonine-protein kinase Nek2 (Homo sapiens); settings: at 1 µM
[16] = target: Serine/threonine-protein kinase Nek6 (Homo sapiens) (UniProt Q9HC98); settings: at 0.1 µM
Sequence of Serine/threonine-protein kinase Nek6 (Homo sapiens) (Q9HC98 whole entry): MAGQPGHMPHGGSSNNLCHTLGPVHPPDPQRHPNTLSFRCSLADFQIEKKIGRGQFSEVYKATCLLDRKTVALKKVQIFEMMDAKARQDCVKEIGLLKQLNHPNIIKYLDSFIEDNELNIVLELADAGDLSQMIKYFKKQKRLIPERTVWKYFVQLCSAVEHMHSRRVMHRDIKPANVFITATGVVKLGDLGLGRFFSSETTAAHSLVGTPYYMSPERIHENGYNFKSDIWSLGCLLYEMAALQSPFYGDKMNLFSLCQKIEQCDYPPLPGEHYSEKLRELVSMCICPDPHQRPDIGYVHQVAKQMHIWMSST

[17] = target: Serine/threonine-protein kinase Nek6 (Homo sapiens) (UniProt Q9HC98); settings: at 1 µM
[18] = target: Serine/threonine-protein kinase Nek7 (Homo sapiens) (UniProt Q8TDX7); settings: at 0.1 µM
Sequence of Serine/threonine-protein kinase Nek7 (Homo sapiens) (Q8TDX7 whole entry, looked up): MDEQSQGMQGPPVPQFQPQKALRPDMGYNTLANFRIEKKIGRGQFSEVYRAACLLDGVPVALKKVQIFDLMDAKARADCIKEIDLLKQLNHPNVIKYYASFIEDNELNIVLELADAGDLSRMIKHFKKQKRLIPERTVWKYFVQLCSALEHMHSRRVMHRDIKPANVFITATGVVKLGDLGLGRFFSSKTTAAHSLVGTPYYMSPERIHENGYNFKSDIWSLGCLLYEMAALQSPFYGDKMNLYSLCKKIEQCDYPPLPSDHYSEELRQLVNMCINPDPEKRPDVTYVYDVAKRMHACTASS

[19] = target: Serine/threonine-protein kinase Nek7 (Homo sapiens) (UniProt Q8TDX7); settings: at 1 µM
[20] = target: T7, Serine/threonine-protein kinase Nek9 (Homo sapiens) (UniProt Q8TD19); settings: at 0.1 µM;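 note: reported value is the mean percent inhibition of NEK9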
T7 sequence (whole entry): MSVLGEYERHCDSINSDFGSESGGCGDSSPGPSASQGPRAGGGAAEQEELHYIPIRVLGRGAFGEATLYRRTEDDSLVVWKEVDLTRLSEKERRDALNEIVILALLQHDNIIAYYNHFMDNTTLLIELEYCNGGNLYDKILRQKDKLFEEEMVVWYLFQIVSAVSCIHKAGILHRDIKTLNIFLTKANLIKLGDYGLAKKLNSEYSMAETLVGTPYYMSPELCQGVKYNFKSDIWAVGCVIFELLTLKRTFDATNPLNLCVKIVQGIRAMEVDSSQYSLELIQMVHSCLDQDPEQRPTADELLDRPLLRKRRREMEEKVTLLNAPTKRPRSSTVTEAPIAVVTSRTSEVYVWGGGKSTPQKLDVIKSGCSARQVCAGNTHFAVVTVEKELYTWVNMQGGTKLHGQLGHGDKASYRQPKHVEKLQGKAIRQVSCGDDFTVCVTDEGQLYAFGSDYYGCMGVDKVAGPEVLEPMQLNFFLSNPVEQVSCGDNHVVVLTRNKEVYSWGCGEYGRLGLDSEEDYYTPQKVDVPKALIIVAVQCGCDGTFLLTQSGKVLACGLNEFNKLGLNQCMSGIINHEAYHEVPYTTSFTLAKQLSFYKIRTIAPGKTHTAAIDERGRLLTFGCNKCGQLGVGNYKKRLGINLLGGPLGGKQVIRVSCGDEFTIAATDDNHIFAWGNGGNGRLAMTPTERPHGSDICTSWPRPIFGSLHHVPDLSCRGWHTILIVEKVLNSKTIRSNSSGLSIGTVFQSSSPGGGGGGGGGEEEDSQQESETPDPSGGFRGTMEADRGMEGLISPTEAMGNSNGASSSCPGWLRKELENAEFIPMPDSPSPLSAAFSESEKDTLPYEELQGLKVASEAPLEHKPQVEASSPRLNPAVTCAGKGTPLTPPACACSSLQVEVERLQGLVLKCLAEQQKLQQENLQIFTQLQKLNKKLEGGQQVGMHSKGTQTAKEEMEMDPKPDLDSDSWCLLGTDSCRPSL

Sequence of Sphingosine kinase 1 (Homo sapiens) (Q9NYA1 whole entry): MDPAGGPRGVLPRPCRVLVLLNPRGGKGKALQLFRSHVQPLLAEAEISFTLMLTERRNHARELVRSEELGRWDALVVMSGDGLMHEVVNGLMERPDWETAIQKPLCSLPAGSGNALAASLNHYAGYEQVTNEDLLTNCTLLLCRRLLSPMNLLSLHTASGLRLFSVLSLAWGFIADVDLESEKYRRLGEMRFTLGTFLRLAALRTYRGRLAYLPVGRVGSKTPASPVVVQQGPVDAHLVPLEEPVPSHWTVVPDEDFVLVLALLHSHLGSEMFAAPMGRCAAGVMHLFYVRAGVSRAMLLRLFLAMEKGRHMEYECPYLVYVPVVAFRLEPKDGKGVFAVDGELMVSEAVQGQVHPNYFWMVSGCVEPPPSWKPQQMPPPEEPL

| SMILES | inhibition [1] | inhibition [2] | inhibition [3] | inhibition [4] | inhibition [5] | inhibition [6] | inhibition [7] | inhibition [8] | inhibition [9] | inhibition [10] | inhibition [11] | inhibition [12] | inhibition [13] | inhibition [14] | inhibition [15] | inhibition [16] | inhibition [17] | inhibition [18] | inhibition [19] | inhibition [20] |
| --- | --- | --- | --- | --- | --- | --- | --- | --- | --- | --- | --- | --- | --- | --- | --- | --- | --- | --- | --- | --- |
| Cc1ccc(C(=O)NC2CCC2)cc1-c1ccc(C(=O)NCC2CC2)cc1 | -2.08% | 0.15% | -0.32% | 0.14% | -0.02% | 5.36% | 2.23% | 3.94% | 0.66% | 3.52% | 2.96% | 0.93% | 3.06% | 4.6% | 3.71% | -0.33% | 1.33% | 3.14% | 2.04% | 4.75% |
| Fc1ccc(-c2nc3n(c2-c2ccncc2)CCS3)cc1 | -0.03% | -0.14% | -0.18% | 0.53% | -1.41% | 5.66% | 4.06% | 6.22% | 4.63% | 5.03% | 4.11% | 2.77% | 2.98% | 4.83% | 4.36% | 0.55% | 0.72% | 5.52% | 2.5% | 2.21% |
